# Assay results: the supplement of paper PMC3334620
# The full ranking holds about 33,000 sequences; the median of “E-score (-0.5 to 0.5)” is about -8e-05, and the highest 2% start at about 0.23. What follows is part of a selection rich in the highest values, with near analogues and random picks from the rest.
# Biological target: T1, Nrg2 (UniProt P38082)
# T1 sequence: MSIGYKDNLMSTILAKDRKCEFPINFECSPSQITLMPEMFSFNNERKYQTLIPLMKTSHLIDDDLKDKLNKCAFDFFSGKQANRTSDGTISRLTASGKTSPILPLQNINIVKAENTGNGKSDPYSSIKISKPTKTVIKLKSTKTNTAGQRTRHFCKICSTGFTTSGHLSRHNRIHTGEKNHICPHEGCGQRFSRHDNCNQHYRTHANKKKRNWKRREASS
# Assay: PBM E-score (8-mer binding enrichment) (E-score (-0.5 to 0.5)); higher = stronger / more preferred TF binding
# Details: protein concentration: 100 nM; construct: GST-full length
# Outline: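 The E-score, a modified Wilcoxon-Mann-Whitney statistic, was computed by the Universal PBM Analysis Suite for every ungapped eight-base word pooled with its reverse complement. Scans behind it were normalised with masliner after bound GST-tagged yeast transcription factors were detected with fluorescent anti-GST. The proteins, at about 100-200 nM, had been applied to universal all-10-mer Agilent arrays made double-stranded by primer extension.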
row,Sequence,PBM E-score
1,ATAGGGAC,0.139
2,GCTGTGTA,-0.051
3,ATAATCAA,0.0599
4,AGCCGACT,-0.111
5,ACTAAGAA,0.221
6,AAAAATAT,0.101
7,AAGCGCTA,0.0465
8,ACGACCAA,-0.12
9,AGCGTCGC,-0.0577
10,GGTCTAGA,-0.109
11,ATTATTTA,0.173
12,ACTCTAAA,0.101
13,ACTCGCGA,0.273
14,CAAAACCA,0.249
15,TATGTTAA,-0.127
16,CTATACTA,0.111
17,AGATTATA,0.0559
18,AAGTATGA,0.0335
19,AACCCTGC,0.134
20,GTTTATTA,0.194
21,AGTTAAGA,0.0745
22,AACGATGA,0.0545
23,AACAATAC,0.202
24,ATTACCAA,0.0553

row,Sequence,PBM E-score
1,ATTGGAGG,-0.149
2,CCCAGGGA,0.124
3,GCAACAAA,0.176
4,ACGGGCGC,0.0207
5,CCAAAGCA,0.119
6,ACGTGAGA,-0.11
7,CGTAATAG,-0.00104
8,GGCGACCA,-0.146
9,CGCAACTA,0.244
10,CACCCGAC,-0.0642
11,CCGACGAC,0.00776
12,ATGCGCAA,0.182
13,GGCGCTAA,-0.0159
14,GCAACCTA,0.0294
15,AGCCAGCG,-0.0673
16,ATCCGAAC,0.0668
17,CTTGCAAC,0.124
18,CCCAACTA,0.174
19,CAACCCTG,0.252
20,AAACTCCC,-0.0959
21,AGGGGACC,0.225
22,ACTTACCA,0.00217
23,TGCGGGAA,0.125
24,TGCGACAA,0.0655

row,Sequence,PBM E-score
1,TAGCATGA,0.149
2,CGGTTTGC,-0.0375
3,ACGTTGAC,-0.00444
4,ATCGCGAA,0.268
5,AAATTCGC,0.234
6,GAACTCGA,0.0868
7,ACCTCGAT,0.147
8,CGTATTTA,0.248
9,CTTAGAAC,0.0319
10,AAACCATC,0.103
11,AAGACAAC,0.235
12,ACTAGGAC,-0.00051
13,CGCGGGGA,0.165
14,GTCAGCAC,-0.0154
15,GGCGTCGA,0.148
16,GAGTCTGA,-0.0871
17,CCATTCAC,0.0939
18,ATAGTAAT,0.234
19,CGGATAAA,0.234
20,GACCAGTA,-0.174
21,ACGCCTGG,-0.123
22,AATCGGAA,0.242
23,GCAACTAA,0.288
24,GCGCGCGA,0.251

row,Sequence,PBM E-score
1,ATACAGGA,-0.00019
2,ATGAGGTC,-0.142
3,GCGGTCCA,-0.159
4,AAGGGTTC,0.248
5,GTCCAGAC,-0.175
6,GACTGGGA,-0.0261
7,ACAAGCGC,0.0708
8,AGTATTTA,0.0065
9,ATGCGCGC,0.23
10,GCGTGAGC,0.142
11,AGCGAAAC,0.102
12,CGAAATCA,0.244
13,GACCCTCA,-0.116
14,ATTAAAAA,0.246
15,AACCTGGA,-0.00995
16,CCAGGGGC,0.0624
17,AACTGCAC,0.0736
18,ACGGAAAA,0.0488
19,ACTAGGGC,-0.0479
20,ATATGGCC,-0.0218
21,CGTAGATA,-0.0208
22,ATTTACTG,0.107
23,GTAGTCTA,-0.118
24,TAAGAACA,0.26

row,Sequence,PBM E-score
1,CGACAATA,0.235
2,AACGATTC,0.0537
3,CTTGTGCC,-0.222
4,ATGTCCTC,0.0325
5,AACGCGCT,0.123
6,TCGGTCAA,0.0158
7,AGTCCCAC,-0.079
8,AAGCCCTC,-0.132
9,AAAAATGA,0.0139
10,CTGTCGAC,-0.0435
11,AGGGTTAC,-0.14
12,ATACAAAA,0.218
13,CCTCCTCC,-0.283
14,AAGGGTCC,0.439
15,GTTATTCA,0.105
16,GACTCCCA,-0.248
17,CGCAGTGA,-0.0744
18,GCTACGCA,-0.108
19,CGGGTCTC,-0.0571
20,AACCCGAA,0.0237
21,CAGTATCA,-0.0774
22,CTCGATTC,0.15
23,ATTCAGGA,0.117
24,GTGGGCTA,-0.14

row,Sequence,PBM E-score
1,CTGCGCGA,-0.0667
2,GATTCGAA,0.256
3,CGGGCCCA,-0.128
4,CAGATCAG,0.194
5,GGCGGGAA,-0.11
6,GAATTTCC,0.252
7,CCTGACCA,0.142
8,AAATCGAA,0.111
9,ATTCCACA,0.243
10,ACCCTGAT,0.249
11,AACCCGGG,0.255
12,CGAGCTCC,0.12
13,CGGCAGAA,0.154
14,ACGCTAGG,-0.266
15,CAATCGAC,-0.102
16,TGTTGCAA,0.268
17,CCCTGAGC,0.236
18,CAAACTCC,0.0622
19,CCCTGAAG,0.208
20,TCTACGCA,0.0696
21,ATTTATCG,0.0781
22,CTAATTGA,0.0446
23,CCCTGCGC,0.1
24,CAGCAAGC,-0.226

row,Sequence,PBM E-score
1,ATTTAATA,0.247
2,GTATGCGA,0.136
3,ACTTCGGC,-0.0688
4,CACCTCGA,0.256
5,CAAACGAA,-0.0374
6,ACAGACAC,-0.0421
7,ATACATAC,0.0623
8,ATTTCGCG,0.275
9,GGAAATCA,-0.049
10,AATTCTAG,-0.027
11,CTTAACGA,0.123
12,ATCTCATC,0.0993
13,AATATAGG,0.229
14,CAGGGTAG,0.303
15,GGTCTTAA,-0.301
16,AGGTTCAG,0.0524
17,CAAAGGCA,-0.173
18,GGAGGCAA,-0.141
19,GGGTCCAA,0.322
20,TGAGGACA,0.0644
21,CAGAGTCC,0.0801
22,TATCGCGA,0.252
23,GAGTTTCA,0.00699
24,CGCGCAGC,0.0142

row,Sequence,PBM E-score
1,AAGAAAAG,-0.0237
2,ATATCGCC,0.0573
3,GGACAATA,0.239
4,ATGCTCCA,0.0544
5,ATATACTC,0.0973
6,ATGAATGA,0.0659
7,GAGATATC,0.282
8,AATAGTTA,0.0707
9,AATAGTTC,0.0571
10,ATCCAGGA,-0.0938
11,AGCGCGTC,-0.0322
12,AGCGCGCT,0.187
13,TCACTAAA,0.099
14,AAATTGGT,0.268
15,ACTCCAGC,-0.0193
16,AGTGGTCA,-0.145
17,ACCTACGG,-0.376
18,CGATATAC,0.113
19,AGTTGATC,0.137
20,CGCGACGA,0.176
21,CTCGTTGC,0.212
22,GCTCAGCA,-0.133
23,ATTTACTA,0.0988
24,AATCCCTC,-0.0866

row,Sequence,PBM E-score
1,AAATATTA,0.247
2,TAAAACTA,0.0863
3,ACAGCGAT,-0.201
4,TCCAGAAA,0.0185
5,AACCCCGG,0.0231
6,AGACAATA,0.204
7,AGGGTCCA,0.439
8,GCGCTGGA,0.0138
9,AGATCTAT,-0.0448
10,AGTAGGAA,-0.0957
11,ACTAACGA,0.00448
12,ACCTCGAG,0.281
13,AGGCAAGG,-0.259
14,CGTGGGGA,0.121
15,AGGGACGA,0.248
16,ACCCTGCA,0.376
17,CCTTGCTC,0.0643
18,ATACAGGC,-0.0144
19,AACAAAGT,0.26
20,CGTCGGTC,0.00408
21,GCCGTACC,-0.0541
22,CTCGGCAC,0.0273
23,CTATAAAC,-0.086
24,AGCTTGTA,-0.00311

row,Sequence,PBM E-score
1,CTCTCACA,0.124
2,TCTCTTAA,0.123
3,CCCCAGAA,-0.0495
4,CTGATCTA,0.00323
5,CGCACAAA,0.257
6,GTGGATTA,0.0668
7,CATTAAAG,0.119
8,CGGGTCTA,-0.0249
9,CAGGGGTC,0.302
10,AGCAACTC,-0.0833
11,CACGGGCA,-0.102
12,GCCGGACA,0.0968
13,TATTAAAA,0.262
14,ATATTCAA,0.244
15,AATATATT,0.341
16,CATCTTAG,0.0135
